# Measured values: PubChem BioAssay (NCATS)
# Results filed as inconclusive are left out. Where a call stands in place of a potency, no number is given. A number with no mark means an inactive call. Activity calls are given as the source filed them. Unless noted, calls come from the whole dose curve; as a rule, active = well fitted curve in the direction sought with a large enough effect; inconclusive = small, poorly fitted or top-dose-only effect, or another doubt; inactive = no such curve, though single readings can be large; an effect the other way counts as inactive or inconclusive.
# Assays:
# [1] = qHTS for Inhibitors of Plasmodium falciparum (GB4) proliferation (AID 504315); note: nearly all actives have a fitted effect of over 50% in size; note: potency is the fitted concentration of half-maximal effect
# Procedure, shortened: (§1)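 Erythrocytes infected with P. falciparum line (0.3% parasitemia, 2.5% hematocrit final) incubated with compounds 72 h at 37 °C, 5% CO2; SYBR Green lysis buffer added, fluorescence read next day. Normalized to 0.29 uM artemisinin and DMSO.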
# [2] = qHTS for Inhibitors of Plasmodium falciparum (CP250) proliferation (AID 504320)
# Procedure, shortened: as §1
# [3] = target: Atrial natriuretic peptide receptor 1 (Homo sapiens) (UniProt P16066); assay: Natriuretic polypeptide receptor (hNpr1) antagonism - Pilot CMLD screen (AID 1347052; calls by dose curve;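 note: HEK293 cells with hNpr1 stimulated by hNppA peptide at 0.1 nM; cGMP level read as GloSensor luciferase luminescence after agonist stimulation; series mostly up to about 9.2 µM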)
# [4] = qHTS for Inhibitors of Plasmodium falciparum (HB3) proliferation (AID 504318); note: nearly all actives have a fitted effect of over 60% in size
# Procedure, shortened: as §1
# [5] = qHTS for Inhibitors of Plasmodium falciparum (7G8) proliferation (AID 504316); note: nearly all actives have a fitted effect of over 65% in size; note: potency is the fitted concentration of half-maximal effect
# Procedure, shortened: as §1
# Atrial natriuretic peptide receptor 1 (Homo sapiens), sequence (P16066 whole entry, looked up): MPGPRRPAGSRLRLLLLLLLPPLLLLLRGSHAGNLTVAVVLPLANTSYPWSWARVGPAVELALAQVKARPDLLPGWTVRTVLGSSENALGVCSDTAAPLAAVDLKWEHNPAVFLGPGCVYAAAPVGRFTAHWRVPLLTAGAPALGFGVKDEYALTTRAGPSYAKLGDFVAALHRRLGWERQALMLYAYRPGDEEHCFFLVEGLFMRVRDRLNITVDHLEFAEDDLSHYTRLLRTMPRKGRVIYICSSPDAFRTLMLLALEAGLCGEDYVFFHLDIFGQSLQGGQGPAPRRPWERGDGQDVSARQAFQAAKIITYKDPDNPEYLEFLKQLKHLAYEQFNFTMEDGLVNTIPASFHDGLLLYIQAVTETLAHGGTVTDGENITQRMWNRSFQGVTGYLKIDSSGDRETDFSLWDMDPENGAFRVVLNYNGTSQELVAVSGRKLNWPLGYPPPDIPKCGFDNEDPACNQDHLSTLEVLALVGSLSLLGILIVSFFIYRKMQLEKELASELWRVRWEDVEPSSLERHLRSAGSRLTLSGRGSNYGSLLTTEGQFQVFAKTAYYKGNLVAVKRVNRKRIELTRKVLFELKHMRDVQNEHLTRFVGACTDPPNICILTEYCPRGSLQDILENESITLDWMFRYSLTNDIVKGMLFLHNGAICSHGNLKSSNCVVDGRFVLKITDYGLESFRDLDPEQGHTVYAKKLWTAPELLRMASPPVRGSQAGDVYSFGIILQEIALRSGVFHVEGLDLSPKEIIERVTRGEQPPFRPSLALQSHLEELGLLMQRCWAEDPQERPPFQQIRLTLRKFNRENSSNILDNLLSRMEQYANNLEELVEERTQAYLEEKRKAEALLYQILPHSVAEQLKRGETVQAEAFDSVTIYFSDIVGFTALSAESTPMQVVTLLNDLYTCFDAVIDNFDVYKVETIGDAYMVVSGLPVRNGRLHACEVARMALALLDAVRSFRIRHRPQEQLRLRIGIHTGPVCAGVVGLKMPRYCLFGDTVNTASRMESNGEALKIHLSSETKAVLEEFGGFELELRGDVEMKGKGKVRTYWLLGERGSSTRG
SMILES,Potency [1],Potency [2],Potency [3],Potency [4],Potency [5]
C#CCOCC#CC[C@@]1(C(=O)OC)C=C[C@@H](C)[C@H](c2ccccc2Br)N1C(=O)C(F)(F)F,inactive,inactive,inactive,–,–
C[C@]12C[C@@](C)(C=C1C=Cc1ccc(C(F)(F)F)cc1)C(=O)C[C@H]2c1ccc(C(F)(F)F)cc1,1510 nM (active),inactive,inactive,–,–
COc1ccc([C@]23Cc4cc(OC)c(OC)cc4[C@H](O2)C2=C(CC(C)(C)CC2=O)O3)cc1,inactive,inactive,inactive,–,–
COC(=O)C1=C(C(=O)OC)[C@@H]2N(C)c3ccccc3[C@@]23CCC(=O)N(CCCOC(C)C)C3=N1,inactive,inactive,inactive,–,–
C=CC[C@@H]1C=CC(ON=CC[C@@H]2C=C[C@@H](OC(C)=O)[C@@H](COC(C)=O)O2)[C@H](CO)O1 (some centres not stated),inactive,inactive,inactive,inactive,–
O=C1[C@@H]2[C@H]3[C@H](O)[C@H](O)CC(=NOC[C@@H](O)COCc4ccco4)[C@@H]3CC[C@H]2C(=O)N1Cc1ccccc1,inactive,inactive,inactive,–,–
COc1ccc([C@]23Cc4cc(OC)c(OC)cc4[C@H](O2)c2c(cc(C)oc2=O)O3)cc1,inactive,inactive,inactive,inactive,–
C[C@H]1CC[C@H]2C(=O)N(Cc3ccccc3)C[C@@H](O)CN2[C@H]1c1cccc(Br)c1,inactive,inactive,inactive,–,–
C=C(CCN1C=C(C(=O)OCC)C(c2ccccc2)NC1=O)c1ccc(Cl)cc1 (configuration not stated),inactive,inactive,inactive,–,–
CC1=C[C@@H](COCc2ccccc2)O[C@@]2(C1)C(=O)N(CC1CC1)c1ccccc12,inactive,inactive,inactive,–,–
CC(C)=CCCC(C)=CCN1C(=O)[C@@]2(CC(C)=C[C@@H](COCc3ccccc3)O2)c2ccccc21,inactive,inactive,inactive,–,–
C#CCN1C(=O)[C@]2(OCCC=C[C@H]2C)c2c(Br)cccc21,inactive,inactive,inactive,–,–
CC(=O)C1=C(C)N(CCC=Cc2ccccc2)C(=O)NC1c1ccccc1 (configuration not stated),inactive,inactive,inactive,inactive,–
C#CCCCON=C1C[C@@H](O)[C@H](O)[C@H]2[C@@H]3C(=O)N(Cc4ccc5c(c4)OCO5)C(=O)[C@@H]3CC[C@@H]12,inactive,inactive,inactive,–,–
COc1ccc(O[C@H]2C=C[C@@H](c3ccccc3)O[C@H]2COC(=O)NCc2cccc3ccccc23)cc1,inactive,inactive,inactive,–,–
CC12C=C(C=Cc3ccc(F)cc3)C(C)(C1)C(c1ccc(F)cc1)CC2=O (configuration not stated),inactive,inactive,inactive,–,–
COC1=C[C@@H](C(=O)N[C@H]2CCCC[C@H]2NC(C)=O)[C@]2(C)Cc3ccccc3[C@H]2CC1=O,inactive,inactive,inactive,–,–
COc1ccc([C@]23Cc4c(ccc5ccccc45)[C@H](O2)C2=C(CCCC2=O)O3)cc1,inactive,inactive,inactive,–,–
COC(=O)C1=C(C(=O)OC)[C@@H]2N(Cc3ccccc3)c3ccccc3[C@@]23C[C@@H](C(=O)OC)N(C(=O)NCc2ccccc2)C3=C1,inactive,inactive,inactive,–,–
COCCN1C(=O)C2=C(C1=O)C1N(C)c3ccccc3[C@@]13C[C@@H](CO)N(S(=O)(=O)c1ccc(OC)cc1)C3=N2 (some centres not stated),inactive,inactive,inactive,–,–
O=c1oc2ccccc2c2c1[C@H]1O[C@](c3ccsc3)(Cc3ccccc31)O2,inactive,inactive,inactive,inactive,–

SMILES,Potency [1],Potency [2],Potency [3],Potency [4],Potency [5]
CC1=CC[C@@H](C)O[C@@]2(C1)C(=O)N(Cc1ccc(F)cc1)c1ccccc12,inactive,inactive,inactive,–,–
COc1cccc([C@@H]2NC(=O)CC=C[C@H](C)[C@H](c3cccc(OC)c3)NC(=O)CC=C[C@H]2C)c1,inactive,inactive,inactive,–,–
C[C@H]1C=CCC(=O)NCc2cccc(c2)CNC(=O)N[C@@H]1c1ccccc1,inactive,inactive,inactive,–,–
COC(=O)CCC(=O)OC1(C)C(=O)C=C2C=C(C3CC3)OC=C2C1=O (configuration not stated),inactive,inactive,inactive,inactive,–
C[C@@H](c1ccccc1)N1C(=O)[C@@H]2[C@H]3[C@H](O)[C@H](O)CC(=NOC[C@@H](O)COCc4ccco4)[C@H]3CC[C@H]2C1=O,inactive,inactive,inactive,–,–
COc1cc(CCN2C(=O)NC(c3cccc(C(F)(F)F)c3)C(C(C)=O)=C2C)cc(OC)c1OC (configuration not stated),inactive,inactive,inactive,–,–
C=C(C)C[C@@]1(c2ccccc2)Oc2ccccc2C2=NCCN=C21,inactive,inactive,inactive,–,–
C[C@@H]1C=CCC(=O)N2[C@H](CC(=O)N[C@@H]1c1ccccc1)C[C@@H](C)[C@@H]2c1ccccc1,inactive,inactive,inactive,inactive,–
COc1cc2c(c(OC)c1OC)[C@@]1(c3ccccc3)CCCC[C@H]1[C@@H]2NC(=O)C(F)(F)F,inactive,inactive,inactive,–,–
C[C@H](O)CON1C(=O)c2ccccc2C1=O,inactive,inactive,inactive,–,–
CC1=CC[C@@H](COc2ccccc2)O[C@@]2(C1)C(=O)N(CC1CC1)c1ccccc12,inactive,inactive,inactive,–,–
C=C(C(=O)C(C)(C)O)C(O)c1ccc([N+](=O)[O-])cc1 (configuration not stated),inactive,inactive,inactive,–,–
C#CCCOC(=O)N1C2=NC3=C(C(=O)N(Cc4ccc5c(c4)OCO5)C3=O)C3N(C)c4ccccc4[C@]23C[C@H]1CO (some centres not stated),inactive,inactive,inactive,–,–
C=C(C[C@@]1(C(=O)OC)C=C[C@@H](C)[C@H](c2ccccc2Br)N1C(=O)C(F)(F)F)c1ccccc1,–,–,inactive,–,1900 nM (active)
COC(=O)C1=C[C@@]2(c3ccc(F)cc3[C@@H](OC)[C@@H]2C)[C@@H]2C=C[C@H]1C2,inactive,inactive,inactive,–,–
CC(CCN1CCCc2nc(C)c(C)cc21)=NO[C@H](C)c1cn([C@H](CO)Cc2ccccc2)nn1,–,–,inactive,–,1510 nM (active)
CCc1cc2c(nc1CC)CCN(CCC(C)=NOCC[C@@H]1C=C[C@H](OC(C)=O)[C@@H](COC(C)=O)O1)C2,inactive,inactive,inactive,–,–
COC(=O)[C@@H]1CC23C(=NC(c4ccc([N+](=O)[O-])cc4)=C(C(F)(F)F)[C@@H]2N(C)c2ccccc23)N1C(C)=O (some centres not stated),inactive,inactive,inactive,–,–
COc1ccc2c3c(c(=O)oc2c1)[C@H]1O[C@](c2ccsc2)(Cc2cc(C#N)ccc21)O3,inactive,inactive,inactive,–,–
O=C(N[C@H](c1cccc(Br)c1)[C@@H]1CCCC=C1c1ccccc1)C(F)(F)F,–,–,inactive,–,inactive
CC=Cc1cc2ccccc2c2c(C(=O)OC)c(C(=O)OC)c(C(=O)OC(C)(C)C)n12,inactive,inactive,inactive,–,–

SMILES,Potency [1],Potency [2],Potency [3],Potency [4],Potency [5]
CCCCCCc1cc2cc(OC)c(OC)cc2c2c(C(=O)OC)c(C(=O)OC)c(C(=O)OC)n12,–,–,inactive,–,1900 nM (active)
C=C(C)[C@@H]1CC2=C(OC)C(CC=C(C)C)(CC=C(C)C)C(=O)C(C(=O)c3ccccc3)=C2O1,–,–,inactive,–,1690 nM (active)
COc1cccc([C@@H]2Oc3ccc(OC)cc3C(=O)[C@@H]2OC(=O)Nc2cc(OC)c(OC)c(OC)c2)c1,inactive,inactive,inactive,–,–
CC(CCN1CCCc2nc(C)c(C)cc21)=NOC[C@@H](O)COCc1ccco1,inactive,inactive,inactive,–,–
COC(=O)C1=C(C)N(CC2CC2)C(=O)NC1CCc1ccccc1 (configuration not stated),inactive,inactive,inactive,–,–
Cc1cc2c(c(=O)n1Cc1ccccc1)[C@H]1O[C@](CCCCN3C(=O)c4ccccc4C3=O)(Cc3cc(C#N)ccc31)O2,inactive,inactive,inactive,–,–
CCCCn1c(C)cc2c(c1=O)[C@H]1O[C@](CCCCN3C(=O)c4ccccc4C3=O)(Cc3ccccc31)O2,–,–,inactive,–,1690 nM (active)
Oc1ccc2c(c1-c1c(O)c(Br)cc3c1CCCC3)CCCC2,inactive,inactive,inactive,–,–
CC(C)=CCCC(C)=CCON=C1C[C@@H](O)[C@@H](O)[C@@H]2[C@H]3C(=O)N(Cc4ccccc4)C(=O)[C@@H]3CC[C@@H]12,inactive,inactive,inactive,–,–
COc1ccc([C@]23Cc4ccccc4[C@H](O2)c2c(cc(-c4ccccc4)oc2=O)O3)cc1,inactive,inactive,inactive,–,–
COc1cccc([C@@H](NC(=O)C(F)(F)F)[C@@H]2CCCC=C2c2ccccc2)c1,inactive,inactive,inactive,–,–
COc1ccc(-c2nc3c(c4c2C[C@H](c2ccccc2)OC4)CN(S(=O)(=O)c2ccc(NC(C)=O)cc2)CC3)c(C)c1,inactive,inactive,inactive,–,–
COc1ccc(O[C@H]2C=C[C@@H](c3ccccc3)O[C@H]2COC(=O)CCC(C)=NO[C@H](C)c2cn([C@@H]3COC[C@@H]3O)nn2)cc1,inactive,inactive,inactive,–,–
CCOC(=O)CCN1C(=O)[C@@H]2[C@H]3[C@H](O)[C@H](O)CC(=NOCc4ccccc4)[C@@H]3CC[C@H]2C1=O,inactive,inactive,inactive,–,–
C=CC[C@](C)(O)c1ccccc1,–,–,inactive,–,1510 nM (active)
CCCC[C@]12Cc3cc(OC)c(OC)cc3[C@H](O1)c1c(cc(-c3ccccc3)oc1=O)O2,–,–,inactive,–,1510 nM (active)
COc1ccc(O[C@H]2C=C[C@@H](c3ccccc3)O[C@H]2COC(=O)CCC(C)=NO[C@H](C)CN2CCCc3nc(C)c(C)cc32)cc1,–,–,inactive,–,1900 nM (active)
COc1ccc2c(c1)O[C@@H](c1cccc(C(F)(F)F)c1)[C@H](OC(=O)Nc1cc(OC)c(OC)c(OC)c1)C2=O,inactive,inactive,inactive,–,–
COC(=O)C1=C(C)N(CCc2cc(OC)c(OC)c(OC)c2)C(=O)NC1c1ccc(Br)cc1 (configuration not stated),inactive,inactive,inactive,–,–
CC(=O)OC[C@H]1O[C@H](CCON=C(C)CCN2CCc3nc(-c4ccccc4)c(-c4ccccc4)cc3C2)C=C[C@H]1OC(C)=O,–,–,inactive,–,1510 nM (active)
